In the supplement of paper PMC12282887:
± gives the standard deviation of the averaged measurements.

What was measured:
Experiment in all cases: promoter activity interaction Z-score (Lux/OD deviation from empty-vector control); higher = stronger promoter induction by the compound
[1] = system: E. coli BW25113 acrABp lux reporter
How it was run: (§1)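 Four 1:2 dilutions of each compound were tested in biological duplicates on E. coli BW25113 carrying low-copy luxCDABE promoter reporters, either wild type or deleted for one of three genes. Cultures of 40 µl LB Lennox in 384-well plates were kept at 37°C and read for OD600 and luminescence every 30 min for 12 h. Integration windows were 0–8 h for wild type and 1–9 h for deletion strains, and wells under 10% of the median growth value were discarded. The score is a Z-transformed residual of growth-normalised luminescence relative to a control fit.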

[2] = system: E. coli BW25113 marRABp lux reporter
How it was run: as §1

[3] = system: E. coli BW25113 micFp lux reporter
How it was run: as §1

[4] = system: E. coli BW25113 ompFp lux reporter
How it was run: as §1

[5] = system: E. coli BW25113 robp lux reporter
How it was run: as §1

[6] = system: E. coli BW25113 soxSp lux reporter
How it was run: as §1

[7] = system: E. coli BW25113 tolCp lux reporter
How it was run: as §1

[8] = 1.3 µg/ml, genetic background: wild type
[9] = 1.3 µg/ml, genetic background: ΔmarA
[10] = 1.3 µg/ml, genetic background: Δrob
[11] = 1.3 µg/ml, genetic background: ΔsoxS
[12] = 2.5 µg/ml, genetic background: wild type
[13] = 2.5 µg/ml, genetic background: ΔmarA
[14] = 2.5 µg/ml, genetic background: Δrob
[15] = 2.5 µg/ml, genetic background: ΔsoxS
[16] = 5 µg/ml, genetic background: wild type
[17] = 5 µg/ml, genetic background: ΔmarA
[18] = 5 µg/ml, genetic background: Δrob
[19] = 5 µg/ml, genetic background: ΔsoxS
[20] = 10 µg/ml, genetic background: wild type
[21] = 10 µg/ml, genetic background: ΔmarA
[22] = 10 µg/ml, genetic background: Δrob
[23] = 10 µg/ml, genetic background: ΔsoxS

## C/C=C/C/C=C/CCC(=O)[C@H]1O[C@H]1C(N)=O [Cerulenin]
[1]; [8]
  promoter activity interaction Z-score: -0.125 ± 0.083
[1]; [9]
  promoter activity interaction Z-score: 0.156 ± 2.5
[1]; [10]
  promoter activity interaction Z-score: -0.449 ± 0.14
[1]; [11]
  promoter activity interaction Z-score: -0.289 ± 0.15
[1]; [12]
  promoter activity interaction Z-score: -0.467 ± 0.3
[1]; [13]
  promoter activity interaction Z-score: -0.0359 ± 0.66
[1]; [14]
  promoter activity interaction Z-score: -0.976 ± 0.19
[1]; [15]
  promoter activity interaction Z-score: -0.932 ± 0.045
[1]; [16]
  promoter activity interaction Z-score: -0.444 ± 0.41
[1]; [17]
  promoter activity interaction Z-score: -0.831 ± 1.3
[1]; [18]
  promoter activity interaction Z-score: -0.767 ± 0.071
[1]; [19]
  promoter activity interaction Z-score: -1.14 ± 0.31
[1]; [20]
  promoter activity interaction Z-score: -0.873 ± 0.42
[1]; [21]
  promoter activity interaction Z-score: -0.628 ± 0.16
[1]; [22]
  promoter activity interaction Z-score: -1.08 ± 0.23
[1]; [23]
  promoter activity interaction Z-score: -1.52 ± 0.22
[2]; [8]
  promoter activity interaction Z-score: -0.429 ± 0.45
[2]; [9]
  promoter activity interaction Z-score: -0.469 ± 0.27
[2]; [10]
  promoter activity interaction Z-score: -0.456 ± 0.13
[2]; [11]
  promoter activity interaction Z-score: -0.416 ± 0.089
[2]; [12]
  promoter activity interaction Z-score: -0.654 ± 0.29
[2]; [13]
  promoter activity interaction Z-score: -0.403 ± 0.076
[2]; [14]
  promoter activity interaction Z-score: -0.662 ± 0.091
[2]; [15]
  promoter activity interaction Z-score: -0.444 ± 0.12
[2]; [16]
  promoter activity interaction Z-score: -0.892 ± 0.19
[2]; [17]
  promoter activity interaction Z-score: -0.779 ± 0.41
[2]; [18]
  promoter activity interaction Z-score: -0.818 ± 0.011
[2]; [19]
  promoter activity interaction Z-score: -0.796 ± 0.034
[2]; [20]
  promoter activity interaction Z-score: -0.948 ± 0.37
[2]; [21]
  promoter activity interaction Z-score: -0.377 ± 0.77
[2]; [22]
  promoter activity interaction Z-score: -1.01 ± 0.028
[2]; [23]
  promoter activity interaction Z-score: -0.994 ± 0.11
[3]; [8]
  promoter activity interaction Z-score: -0.474 ± 0.33
[3]; [9]
  promoter activity interaction Z-score: -0.0522 ± 0.1
[3]; [10]
  promoter activity interaction Z-score: -0.112 ± 0.0041
[3]; [11]
  promoter activity interaction Z-score: -0.269 ± 0.047
[3]; [12]
  promoter activity interaction Z-score: -0.545 ± 0.087
[3]; [13]
  promoter activity interaction Z-score: 0.0153 ± 0.15
[3]; [14]
  promoter activity interaction Z-score: -0.217 ± 0.13
[3]; [15]
  promoter activity interaction Z-score: -0.157 ± 0.23
[3]; [16]
  promoter activity interaction Z-score: -0.73 ± 0.2
[3]; [17]
  promoter activity interaction Z-score: -0.0985 ± 0.11
[3]; [18]
  promoter activity interaction Z-score: -0.316 ± 0.094
[3]; [19]
  promoter activity interaction Z-score: -0.417 ± 0.0084
[3]; [20]
  promoter activity interaction Z-score: -0.803 ± 0.19
[3]; [21]
  promoter activity interaction Z-score: -0.112 ± 0.028
[3]; [22]
  promoter activity interaction Z-score: -0.428 ± 0.056
[3]; [23]
  promoter activity interaction Z-score: -0.177 ± 0.14
[4]; [8]
  promoter activity interaction Z-score: 0.448 ± 0.98
[4]; [9]
  promoter activity interaction Z-score: -0.174 ± 0.032
[4]; [10]
  promoter activity interaction Z-score: 0.809 ± 0.68
[4]; [11]
  promoter activity interaction Z-score: 0.456 ± 0.65
[4]; [12]
  promoter activity interaction Z-score: 0.281 ± 0.58
[4]; [13]
  promoter activity interaction Z-score: 0.575 ± 1.4
[4]; [14]
  promoter activity interaction Z-score: 0.286 ± 1.6
[4]; [15]
  promoter activity interaction Z-score: 0.108 ± 0.82
[4]; [16]
  promoter activity interaction Z-score: 0.0997 ± 0.61
[4]; [17]
  promoter activity interaction Z-score: -0.516 ± 0.26
[4]; [18]
  promoter activity interaction Z-score: -0.143 ± 0.79
[4]; [19]
  promoter activity interaction Z-score: -0.26 ± 1
[4]; [20]
  promoter activity interaction Z-score: -0.484 ± 0.16
[4]; [21]
  promoter activity interaction Z-score: -0.179 ± 1.2
[4]; [22]
  promoter activity interaction Z-score: -0.74 ± 0.62
[4]; [23]
  promoter activity interaction Z-score: -0.034 ± 1
[5]; [8]
  promoter activity interaction Z-score: -0.713 ± 0.68
[5]; [9]
  promoter activity interaction Z-score: -0.524 ± 0.17
[5]; [10]
  promoter activity interaction Z-score: -0.0923 ± 0.31
[5]; [11]
  promoter activity interaction Z-score: -0.398 ± 0.41
[5]; [12]
  promoter activity interaction Z-score: -0.365 ± 0.25
[5]; [13]
  promoter activity interaction Z-score: 1.47 ± 0.041
[5]; [14]
  promoter activity interaction Z-score: -0.839 ± 0.52
[5]; [15]
  promoter activity interaction Z-score: -0.254 ± 0.55
[5]; [16]
  promoter activity interaction Z-score: -0.743 ± 0.19
[5]; [17]
  promoter activity interaction Z-score: -0.973 ± 0.24
[5]; [18]
  promoter activity interaction Z-score: -0.585 ± 0.0081
[5]; [19]
  promoter activity interaction Z-score: -1.25 ± 0.42
[5]; [20]
  promoter activity interaction Z-score: -0.802 ± 0.13
[5]; [21]
  promoter activity interaction Z-score: -0.285 ± 0.72
[5]; [22]
  promoter activity interaction Z-score: -0.242 ± 0.94
[5]; [23]
  promoter activity interaction Z-score: -1.2 ± 0.47
[6]; [8]
  promoter activity interaction Z-score: 0.113 ± 0.13
[6]; [9]
  promoter activity interaction Z-score: 0.192 ± 0.091
[6]; [10]
  promoter activity interaction Z-score: 0.247 ± 0.027
[6]; [11]
  promoter activity interaction Z-score: 0.367 ± 0.43
[6]; [12]
  promoter activity interaction Z-score: 0.186 ± 0.013
[6]; [13]
  promoter activity interaction Z-score: 0.183 ± 0.076
[6]; [14]
  promoter activity interaction Z-score: 0.113 ± 0.03
[6]; [15]
  promoter activity interaction Z-score: 0.157 ± 0.38
[6]; [16]
  promoter activity interaction Z-score: 0.112 ± 0.028
[6]; [17]
  promoter activity interaction Z-score: 0.138 ± 0.17
[6]; [18]
  promoter activity interaction Z-score: 0.18 ± 0.047
[6]; [19]
  promoter activity interaction Z-score: 0.17 ± 0.56
[6]; [20]
  promoter activity interaction Z-score: -0.107 ± 0.23
[6]; [21]
  promoter activity interaction Z-score: -0.0897 ± 0.034
[6]; [22]
  promoter activity interaction Z-score: -0.133 ± 0.19
[6]; [23]
  promoter activity interaction Z-score: 0.572 ± 1.2
[7]; [8]
  promoter activity interaction Z-score: -1.14 ± 0.49
[7]; [9]
  promoter activity interaction Z-score: -0.979 ± 0.76
[7]; [10]
  promoter activity interaction Z-score: -0.746 ± 0.32
[7]; [11]
  promoter activity interaction Z-score: -0.768 ± 0.23
[7]; [12]
  promoter activity interaction Z-score: -0.464 ± 0.17
[7]; [13]
  promoter activity interaction Z-score: -0.204 ± 1.3
[7]; [14]
  promoter activity interaction Z-score: -1.38 ± 0.2
[7]; [15]
  promoter activity interaction Z-score: -0.639 ± 0.61
[7]; [16]
  promoter activity interaction Z-score: -0.559 ± 0.033
[7]; [17]
  promoter activity interaction Z-score: -0.9 ± 0.62
[7]; [18]
  promoter activity interaction Z-score: -1.25 ± 0.71
[7]; [19]
  promoter activity interaction Z-score: -1.5 ± 0.1
[7]; [20]
  promoter activity interaction Z-score: -0.737 ± 0.051
[7]; [21]
  promoter activity interaction Z-score: -1.7 ± 0.36
[7]; [22]
  promoter activity interaction Z-score: -0.996 ± 0.2
[7]; [23]
  promoter activity interaction Z-score: -0.404 ± 0.65
